Compounds with a hit are over-represented: about 3.4% of the library has one in this group of screens.
IMPase inh – IMPase inhibition in cells | P97697 | CHO-M1 cells, IP1 accumulation, HTRF TR-FRET ratio | inhibition (IP1 accumulation), % at 46.1 µM | 120,000 tested, under 10 active; active means well fitted curve in the direction sought with a large enough effect in the signal ratio, not every such curve was filed as active; inconclusive means small, poorly fitted or top-dose-only effect, or a change in a side signal; inactive means no such curve, though single readings can be large or run the other way; the % refers to the signal ratio;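 further: cells stimulated with carbachol in lithium chloride buffer; higher means more IMPase inhibition seen as more IP1 and lower FRET ratio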
Target sequence (P97697 whole entry, looked up): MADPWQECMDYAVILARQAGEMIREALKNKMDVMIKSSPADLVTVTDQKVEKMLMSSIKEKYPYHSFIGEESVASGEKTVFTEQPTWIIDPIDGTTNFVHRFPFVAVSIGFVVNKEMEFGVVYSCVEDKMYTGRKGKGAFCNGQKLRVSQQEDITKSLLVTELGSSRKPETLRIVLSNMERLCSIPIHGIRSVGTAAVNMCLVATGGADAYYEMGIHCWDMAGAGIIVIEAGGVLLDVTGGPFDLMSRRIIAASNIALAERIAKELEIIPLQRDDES
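Carbachol-driven Gq signalling in CHO-M1 cells (2000/well) generates IP1. Compounds that block IMPase raise IP1 and so reduce the FRET signal from Eu-anti-IP1 and d2-IP1 after a 10 min room-temperature lysis.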
HTT aggregate – mutant huntingtin aggregation inhibition. PC12 HttQ103-GFP aggregates, Acumen cytometry, 40 h. Potency, µM (series often up to 46.1 µM), hits mostly inhibitors. 1.1% of 220,000 active. AID 1688; further: nearly all actives have a fitted effect of over 60% in size
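PC12 cells stably carrying ecdysone-inducible HTT exon 1 Q103–GFP were induced with tebufenozide (100 nM final) and treated with library compounds in titration. GFP aggregates in lysates were counted by laser scanning cytometry.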
PNC assembly inh – perinucleolar compartment assembly inhibition | PC3M PTB-GFP, PNC prevalence imaging, 16 h; hits give low values | activity change (PNC), negative = inhibition, % at 10 µM | 3.1% of 140,000 active | AID 2417;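 active means readout at or below -70, meaning at least 70% loss of cells showing the perinucleolar compartment, a nuclear body marking cancer cells; inconclusive means readout between -30 and a set limit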
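Read-out is percentage of cells bearing a perinucleolar compartment, from automated 20x imaging of fixed, Hoechst-stained PC3M PTB-GFP cells. Cells were seeded 4 h, then exposed 16 h to compound (23 nl of library stock) in duplicate plates.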
NPSR antagonist – antagonists of human neuropeptide S receptor cAMP signaling; Potency, µM (highest dose often 38.3 µM), most hits filed as inhibitors; 1% of 220,000 active; AID 1461; CHO-NPSR cells, cAMP TR-FRET, antagonist mode; Q6W5P4; further: nearly all actives have a fitted effect of over 50% in size
Target sequence (Q6W5P4 whole entry, looked up): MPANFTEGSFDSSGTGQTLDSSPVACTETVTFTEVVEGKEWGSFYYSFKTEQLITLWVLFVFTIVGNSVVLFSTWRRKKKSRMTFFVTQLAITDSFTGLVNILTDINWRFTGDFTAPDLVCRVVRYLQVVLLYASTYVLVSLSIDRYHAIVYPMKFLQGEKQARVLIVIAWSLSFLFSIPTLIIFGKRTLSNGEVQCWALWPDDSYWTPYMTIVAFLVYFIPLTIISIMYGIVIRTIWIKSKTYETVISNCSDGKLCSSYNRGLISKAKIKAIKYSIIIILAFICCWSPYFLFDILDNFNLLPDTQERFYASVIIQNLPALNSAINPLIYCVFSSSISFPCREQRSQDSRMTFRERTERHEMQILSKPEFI
IMPase Li cell – IMPase inhibition in cells with lithium potentiation | Potency, µM (series often up to 59.4 µM), most hits filed as inhibitors | CHO-M1 cells, IP1 TR-FRET (IP-One), carbachol + lithium | 0.35% of 210,000 active | AID 1457;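 further: IP1 builds up when IMPase is blocked and the TR-FRET signal falls; nearly all actives have a fitted effect of over 50% in size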
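IP1 accumulation measured by competitive TR-FRET in lysed CHO-M1 cells after 30 min compound exposure at 37C, with a small lithium addition to potentiate weak responses. Hill-equation AC50 from ratio and donor-channel data.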
HTT cytoprotect – cytoprotection in Huntington HTT-Q103 PC12 cell model | Potency, µM (top dose mostly 56.4 µM), hits mostly activators | 0.14% of 230,000 active | PC12 HTT-Q103 induced, cytoprotection, ATP luminescence, 40 h; further: nearly all actives have a fitted effect of over 45% in size
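Cells were plated at 1500 per well in phenol red-free DMEM with 5% equine and 5% calf serum. Tebufenozide (100 nM final) and compounds were added, then ATPlite reagent, and luminescence was read.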
Hits are given with their value; i = inactive; ? = inconclusive; nt = not tested or not shown; [ ] = dose if it differs, or a comment. Unless noted, the call rests on the fitted dose curve; in most records, active means well fitted curve in the direction sought with a large enough effect; inconclusive means small, poorly fitted or top-dose-only effect, or another doubt; inactive means no such curve, though single readings can be large; an effect the other way counts as inactive or inconclusive.

SMILES	IMPase inh	HTT aggregate	PNC assembly inh	NPSR antagonist	IMPase Li cell	HTT cytoprotect
COc1ccc(N2C(=O)CC(Nc3ccc(N4CCOCC4)cc3)C2=O)c(OC)c1 (stereo not drawn)	i	i	-87.9	i	i	i
O=C(Nc1ccc2c(c1)OCCO2)C1CCN(S(=O)(=O)c2cccc3nsnc23)CC1	i	i	-81	i	i	i
CS(=O)c1ccccc1COC(=O)Nc1ccc(Cl)cc1 (stereo not drawn)	i[1.84 µM]	i	-80	i	i	i[10 µM]
CCN(CC)CCNc1ncnc2c1[nH]c1ccc(OC)cc12	i	i	?	?	i	i
CCCCCC(=O)O[C@]1(C(C)=O)CC[C@H]2[C@@H]3CCC4=CC(=O)CC[C@]4(C)[C@H]3CC[C@@]21C	nt	?	i	10µM	i	nt
Cc1ccc2nc(SCC(=O)Nc3cc(C)on3)[nH]c2c1	i	i	i	?	i	i[10 µM]
COCCNC(=O)c1cc2nc3c(c(C(F)(F)F)n2n1)CCc1ccccc1-3	nt	i[9.22 µM]	nt	i	i	i[10 µM]
O=C(CN1CCCC1)Nc1nnc(-c2cccs2)s1	nt	i	?	i	i	i[10 µM]
CCN(CC)c1ccc2cc(-c3nc(-c4ccc(OC)cc4)cs3)c(=O)oc2c1	i	2.8µM	i	i	i	i[10 µM]
O=c1c(-c2ccc(F)cc2)nc2cnc(N3CCOCC3)nc2n1CCc1ccccc1	nt	nt	nt	nt	i	i
CCCC(=O)Nc1ccc(NC(=O)CCc2ccccc2)cn1	i	i	-114	i	i	i[10 µM]
O=C(c1ccco1)N1CCN(CCOCCOc2cccc3ccccc23)CC1	i	i	-80	i	i	i
Cc1ccc(SCCC(=O)NCC2CCCO2)cc1 (stereo not drawn)	i	?	-115.3	i	i	i[10 µM]
COCCNc1nc(C)nc2c1nc(-c1ccccc1)n2CCN(C)C	nt	nt	nt	nt	i	i
N#CC1=C2SCN(Cc3ccccc3)CN2C(=O)CC1c1ccc2c(c1)OCO2 (stereo not drawn)	i	i	i	i	i	i[0.074 µM]
CCOC(=O)N1N=C(c2ccc(C)cc2)CC1(O)C(F)(F)F (stereo not drawn)	i	i	?	i	i	i[10 µM]
CCc1nc(Cl)c(C#N)c2c1CCCC2	i	11µM	i	i	i	i[10 µM]
C/C(=N\N=C(N)N)c1cccc(Cl)c1	nt	5µM	nt	i	i	i
Cc1ccc(C(=O)C(c2ccccc2)N2Cc3ccccc3C2=N)cc1 (stereo not drawn)	nt	16µM	i	?	i	i[10 µM]
CC(=O)C1(C)CC2=C(CCCC2(C)C)CC1C (stereo not drawn)	nt	nt	nt	nt	i	i
O=C1[C@@H]2[C@H]3C(=CC[C@@H]2C(=O)N1Cc1ccccc1)C1(OCCCO1)[C@H]1O[C@@H]1[C@H]3O	nt	nt	nt	nt	nt	i[10 µM]
Cc1cccc(Nc2nc3c(S(=O)(=O)c4ccccc4)nnn3c3ccccc23)c1	nt	i	-90	i	?	nt
CCC(=O)OCC(=O)[C@@]1(OC(=O)CC)[C@H](C)C[C@@H]2[C@@H]3[C@H]([C@@H](O)C[C@@]21C)[C@]1(C)C=CC(=O)C=C1C[C@@H]3Cl	i	i	nt	nt	i	i
CCCCN(C)S(=O)(=O)c1c(C)[nH]c(=O)[nH]c1=O	i	i	i	i	i	i
CO/N=C\c1ccc(C(=O)N2[C@H](c3ccc(C)cc3)[C@@H](C)CC[C@H]2C(=O)OC)cc1	nt	nt	nt	nt	nt	i[10 µM]
SMILES	IMPase inh	HTT aggregate	PNC assembly inh	NPSR antagonist	IMPase Li cell	HTT cytoprotect
Cc1ccc(-n2ncc(Br)c(Br)c2=O)cc1	nt	nt	nt	?	?	i[10 µM]
Cc1cc(C)cc(N2C(=O)CC(Sc3ncn[nH]3)C2=O)c1 (stereo not drawn)	nt	i[9.22 µM]	nt	i	i	i[10 µM]
Cn1cccc1C(=O)Nc1nc(-c2ccccn2)cs1	i	13µM	i	?	i	i
CCOC(=O)Cc1csc(SCn2nnc3ccccc3c2=O)n1	i	i	i	i	i	i[10 µM]
COc1ccccc1Cn1c(=S)[nH]c2cc(C(=O)NCCN3CCOCC3)ccc2c1=O	?	i	?	i	nt	i[0.074 µM]
COc1cc2oc(=O)c(Br)c(C)c2c(OC)c1OC	?	i	i	i	12.6µM	i
Cc1ccc2nc(N3C(=O)C(O)=C(C(=O)c4ccc(C)o4)C3c3cccc(O)c3)sc2c1 (stereo not drawn)	nt	i	nt	i	8.9µM	i[10 µM]
CCN(CC)S(=O)(=O)c1cccc(C(=O)Oc2cccc(NC(=O)c3cccs3)c2)c1	nt	i	-108.4	i	i	i[10 µM]
CC(C)CC(NC(=O)c1ccc(Cl)cc1)C(=O)OCC(=O)c1ccc2c(c1)NC(=O)CO2 (stereo not drawn)	i	i	?	10µM	i	i
COC(=O)C(C(=O)OC)c1ccc(NC(=O)c2cccc(Cl)c2)cc1	nt	i	nt	i	i	i[10 µM]
CCN(CC)CCn1c(=N)n(CC(O)COc2ccccc2C)c2ccccc21 (stereo not drawn)	i	nt	nt	nt	nt	nt
Cc1ccc(-n2nnnc2-c2nc3ccccc3s2)cc1	nt	i	-134	?	i	i[10 µM]
CCCn1c(SCC(=O)NCCc2ccccc2)nnc1C(C)C	nt	i[9.22 µM]	nt	i	nt	i[10 µM]
COc1ccccc1N1CCN(C(=O)c2c(-c3ccccc3Cl)noc2C)CC1	?	i[9.22 µM]	i	i	i	i
CCOc1ccc(-n2nnnc2-c2nc3ccccc3s2)cc1	nt	i	i	?	?	i[10 µM]
O=C(N/N=C/c1cccc([N+](=O)[O-])c1)C1CC(=O)N(c2ccc(Cl)cc2)C1 (stereo not drawn)	i	i	i	i	i	i
CCCC(=O)Nc1ccc(NC(=O)c2ccccc2Cl)nc1	?	i	-84	i	i	i[10 µM]
CC(C)CN(C(=O)CN1CCN(c2ccc(F)cc2)CC1)c1c(N)n(CC(C)C)c(=O)[nH]c1=O	i	i	?	i	i	i[10 µM]
Cc1cccnc1Nc1nc(-c2ccccn2)cs1	i	?	i	0.79µM	i	i[10 µM]
Cc1cccc(-c2nc(CS(=O)CC(=O)N3CCc4ccccc4C3)c(C)o2)c1 (stereo not drawn)	i	i	-105.7	i	i	i
CCC(Oc1ccccc1)C(=O)Nc1nnc(C)s1 (stereo not drawn)	i	i	-117	i	i	i
COc1ccc(CC(=O)Nc2ccc(-c3noc(-c4ccc(Cl)cc4)n3)cc2)cc1	i	i	i	i	i	i[10 µM]
O=C(NC(=O)c1cnccc1C(F)(F)F)Nc1ccccc1	nt	i[9.22 µM]	nt	i	nt	i[10 µM]
Cc1ccc(C(=O)C2=C(O)C(=O)N(c3ncccn3)C2c2cccc(Cl)c2)o1 (stereo not drawn)	?	i	i	i	?	i
CN(C1=C(N2CCCCC2)C(=O)c2ccccc2C1=O)c1ccccc1	i	i	?	13µM	i	i
